One molecule from the supplement of paper PMC8728848 can be followed below.

Holding throughout (assay): glycan array binding signal (z-score within array); higher = stronger binding
Common to all, as to conditions: glycan notation: IUPAC condensed, linker removed

For assay [1], the target named is Fuc(a1-2)Gal(b1-4)GlcNAc6S. An outline of the steps:
(§1)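 Columns mapping to the same glycan were averaged after glycan names were converted to IUPAC-condensed notation. The data come from 3228 arrays in the Consortium for Functional Glycomics database, limited to those with an available protein sequence. Binding is reported as a within-array Z-score averaged across arrays of one protein sequence and across linkers.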

Assay [2] concerns the target Fuc(a1-2)Gal(b1-4)[Fuc(a1-3)]GlcNAc. An outline of the steps: as §1
Another assay concerns the target Fuc(a1-2)[Gal(a1-3)]Gal. The method, boiled down:
as §1

In assay [3] the target is Fuc(a1-2)[Gal(a1-3)]Gal(b1-3)GlcNAc. The method, boiled down: as §1
Assay [4] addresses Fuc(a1-2)[Gal(a1-3)]Gal(b1-4)[Fuc(a1-3)]GlcNAc. An outline of the steps:
as §1

Assay [5] deals with Fuc(a1-2)[GalNAc(a1-3)]Gal(b1-4)[Fuc(a1-3)]GlcNAc. An outline of the steps:
as §1

For assay [6], the target named is Fuc(a1-3)[Gal3S(b1-4)]Glc6S. The method, boiled down: as §1
The target of assay [7] is Fuc(a1-3)[Gal3S(b1-4)]GlcNAc6S. An outline of the steps:
as §1

A further assay has as its target Gal(a1-6)Glc. The method, boiled down:
as §1

In assay [8] the target is Gal(b1-4)GlcNAc(b1-2)Man(a1-3)[Gal(b1-4)GlcNAc(b1-2)Man(a1-6)]Man(b1-4)GlcNAc(b1-4)GlcNAc. An outline of the steps:
as §1

The target in another assay is GalNAc(b1-4)GlcNAc. An outline of the steps:
as §1

Assay [9] has as its target GlcNAc(b1-2)Man(a1-3)[GlcNAc(b1-2)Man(a1-6)]Man(b1-4)GlcNAc(b1-4)GlcNAc. The method, boiled down:
as §1

Assay [10] concerns the target GlcNAc(b1-3)Gal(b1-3)GalNAc. The method, boiled down: as §1
Another assay concerns the target GlcNAc(b1-3)Gal(b1-4)Glc. The method, boiled down:
as §1

Assay [11] has as its target Neu5Ac(a2-3)Gal(b1-3)GlcNAc(b1-3)Gal(b1-3)GlcNAc. An outline of the steps: as §1
Assay [12] addresses Neu5Ac(a2-3)Gal(b1-4)[Fuc(a1-3)]GlcNAc(b1-3)Gal. The method, boiled down:
as §1

In assay [13] the target is Neu5Ac(a2-3)Gal(b1-4)[Fuc(a1-3)]GlcNAc(b1-3)Gal(b1-4)GlcNAc. The method, boiled down: as §1
A further assay deals with Neu5Ac(b2-6)GalNAc. The method, boiled down:
as §1

Assay [14] concerns the target Neu5Ac9Ac(a2-6)Gal(b1-4)GlcNAc. An outline of the steps: as §1
The target in assay [15] is Neu5Gc(a2-6)Gal(b1-4)GlcNAc. The method, boiled down:
as §1

This excerpt belongs to a sample that is enriched for the strongest signals.

B1: CD23 (Homo sapiens) (protein)
chain: MELQVSSGFVCNTCPEKWINFQRKCYYFGKGTKQWVHARYACDDMEGQLVSIHSPEEQDFLTKHASHTGSWIGLRNLDLKGEFIWVDGSHVDYSNWAPGEPTSRSQGEDCVMMRGSGRWNDAFCDRKLGAWVCDRLATCTPPASEGSAESMGPDSRPDPDGRLPTPSAPLHS
As for B1, the “glycan array binding signal (z-score)” value in assay [1] was -0.186; in assay [2], 0.228; in the assay with Fuc(a1-2)[Gal(a1-3)]Gal, -0.374; in [3], -0.086; in [4] it was 0.988; in assay [5], 0.752. In addition, the “glycan array binding signal (z-score)” value in assay [6] was 2.25; in [7], 0.491; in the assay with Gal(a1-6)Glc, 0.204; in [8], -0.225; with GalNAc(b1-4)GlcNAc it was -0.48; in [9], -0.157. In addition, the “glycan array binding signal (z-score)” value is 1.43 in assay [10]; -0.494 in the assay with GlcNAc(b1-3)Gal(b1-4)Glc; -0.189 in assay [11]; -0.435 in assay [12]; 1.15 in [13]; -0.582 with Neu5Ac(b2-6)GalNAc. For the same molecule, the “glycan array binding signal (z-score)” value is 1.43 in assay [14] and -0.645 in assay [15].
